# Data published in PubChem BioAssay (EPA / NIEHS).
# Results filed as inconclusive are left out. Active and inactive are the calls of the source. The calls were made as follows: active = hit-call score of the fitted dose curve at least 0.9, where 1 is the maximum; inconclusive = response in the unintended direction; inactive = score below 0.9.
# Columns and labels:
# [1] = biological target: human Sirtuin 2 (SIRT2), SIRT2 (gene 22933) (UniProt Q8IXJ6); test: NVS_ENZ_hSIRT2: NovaScreen (NVS) Enzymatic Assay for human Sirtuin 2 (SIRT2) (AID 2283217)
# human Sirtuin 2 (SIRT2), SIRT2 (gene 22933), sequence (Q8IXJ6 whole entry, looked up): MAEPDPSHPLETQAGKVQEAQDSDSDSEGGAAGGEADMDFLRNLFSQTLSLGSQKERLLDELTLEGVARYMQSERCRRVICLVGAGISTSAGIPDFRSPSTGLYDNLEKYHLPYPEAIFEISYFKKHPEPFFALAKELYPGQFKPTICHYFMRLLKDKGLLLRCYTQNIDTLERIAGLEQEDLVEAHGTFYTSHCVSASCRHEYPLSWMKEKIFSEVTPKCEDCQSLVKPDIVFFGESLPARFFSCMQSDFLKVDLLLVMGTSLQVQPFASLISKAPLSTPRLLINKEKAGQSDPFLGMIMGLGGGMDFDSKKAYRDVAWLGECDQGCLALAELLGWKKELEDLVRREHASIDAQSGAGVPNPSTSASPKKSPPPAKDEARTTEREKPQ
# In short: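 Single-point duplicate screen at 25 uM, then concentration-response (max 50 uM) for chemicals passing threshold. Enzyme activity of recombinant human SIRT2 measured after 1 hr by fluorescence with mobility-shift separation of product; DMSO baseline.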
# [2] = biological target: human Sirtuin 3 (SIRT3), SIRT3 (gene 23410) (UniProt Q9NTG7); test: NVS_ENZ_hSIRT3: NovaScreen (NVS) Enzymatic Assay for human Sirtuin 3 (SIRT3) (AID 2283222)
# human Sirtuin 3 (SIRT3), SIRT3 (gene 23410), sequence (Q9NTG7 whole entry, looked up): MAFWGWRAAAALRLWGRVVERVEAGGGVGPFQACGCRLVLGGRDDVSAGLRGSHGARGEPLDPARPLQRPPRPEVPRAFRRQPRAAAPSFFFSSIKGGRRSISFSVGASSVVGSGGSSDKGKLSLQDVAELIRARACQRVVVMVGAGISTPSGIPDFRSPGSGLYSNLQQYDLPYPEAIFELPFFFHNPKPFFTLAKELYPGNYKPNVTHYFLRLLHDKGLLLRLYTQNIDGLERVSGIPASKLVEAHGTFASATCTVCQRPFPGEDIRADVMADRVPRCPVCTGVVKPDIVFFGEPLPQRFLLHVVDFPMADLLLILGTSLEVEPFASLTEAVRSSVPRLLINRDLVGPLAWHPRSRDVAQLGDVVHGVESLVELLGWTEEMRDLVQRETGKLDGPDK
# In short: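 Cell-free enzyme assay with recombinant protein and fluorescent substrate, product separated by electrophoretic mobility shift; read 1 hour after dosing. Screened in duplicate at 25 uM, then singleton concentration-response up to 50 uM; loss of signal versus DMSO.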
# [3] = biological target: Tyrosine-protein phosphatase non-receptor type 14 (Homo sapiens) (UniProt Q15678); test: NVS_ENZ_hPTPN14: NovaScreen (NVS) Enzymatic Assay for human Protein Tyrosine Phosphatase Non-receptor Type 14 (PTPN14) (AID 2283206)
# Tyrosine-protein phosphatase non-receptor type 14 (Homo sapiens), sequence (Q15678 whole entry, looked up): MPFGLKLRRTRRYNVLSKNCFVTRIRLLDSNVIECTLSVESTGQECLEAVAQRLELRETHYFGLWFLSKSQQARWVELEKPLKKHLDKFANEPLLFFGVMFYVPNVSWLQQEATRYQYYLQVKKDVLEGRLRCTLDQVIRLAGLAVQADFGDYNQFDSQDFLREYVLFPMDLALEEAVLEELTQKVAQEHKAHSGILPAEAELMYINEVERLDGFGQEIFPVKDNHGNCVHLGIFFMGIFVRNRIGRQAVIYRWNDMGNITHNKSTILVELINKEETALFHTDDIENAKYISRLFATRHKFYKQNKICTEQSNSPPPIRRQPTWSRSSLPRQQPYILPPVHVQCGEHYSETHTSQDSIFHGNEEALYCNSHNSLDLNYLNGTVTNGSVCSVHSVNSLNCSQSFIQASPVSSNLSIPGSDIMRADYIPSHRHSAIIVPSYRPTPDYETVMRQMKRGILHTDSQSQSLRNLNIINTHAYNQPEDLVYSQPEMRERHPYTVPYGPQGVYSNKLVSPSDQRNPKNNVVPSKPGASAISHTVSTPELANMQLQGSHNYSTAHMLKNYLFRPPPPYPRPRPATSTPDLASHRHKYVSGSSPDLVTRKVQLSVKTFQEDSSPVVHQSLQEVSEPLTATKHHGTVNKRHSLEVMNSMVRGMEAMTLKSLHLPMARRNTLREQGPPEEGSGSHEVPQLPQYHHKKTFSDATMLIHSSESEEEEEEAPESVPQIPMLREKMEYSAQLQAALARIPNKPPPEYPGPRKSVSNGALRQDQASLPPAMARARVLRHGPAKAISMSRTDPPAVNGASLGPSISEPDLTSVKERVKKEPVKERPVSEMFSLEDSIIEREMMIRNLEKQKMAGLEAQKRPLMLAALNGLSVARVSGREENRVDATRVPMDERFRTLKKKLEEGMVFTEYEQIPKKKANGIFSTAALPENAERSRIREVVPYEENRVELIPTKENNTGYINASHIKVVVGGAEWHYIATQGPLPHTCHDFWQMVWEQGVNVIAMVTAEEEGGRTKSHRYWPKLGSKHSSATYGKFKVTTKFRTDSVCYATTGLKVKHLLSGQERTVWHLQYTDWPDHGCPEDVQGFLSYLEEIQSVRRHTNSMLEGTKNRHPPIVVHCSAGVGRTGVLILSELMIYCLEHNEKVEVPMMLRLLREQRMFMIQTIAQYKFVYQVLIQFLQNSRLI
# In short: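 Fluorescent substrate turnover by recombinant human PTPN14 was measured 0.5 h after compound addition, with substrate and product separated by mobility shift. Single-point screening at 25 uM, then concentration-response up to 50 uM for chemicals meeting threshold (e.g., 30% inhibition).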
# [4] = biological target: human Protein Tyrosine Phosphatase Receptor Type F (PTPRF), PTPRF (gene 5792) (UniProt P10586); test: NVS_ENZ_hPTPRF: NovaScreen (NVS) Enzymatic Assay for human Protein Tyrosine Phosphatase Receptor Type F (PTPRF) (AID 2283213)
# Description: NVS_ENZ_hPTPRF is a biochemical, single-readout assay that uses extracted gene-proteins in a cell-free assay. Measurements were taken 1 hour after chemical dosing in a 384-well plate.NVS_ENZ_hPTPRF is one of one assay component(s) measured or calculated from the NVS_ENZ_hPTPRF assay. It is designed to make measurements of enzyme activity, a form of enzyme reporter, as detected with fluorescence intensity signals by Fluorescence and electrophoretic mobility shift technology.Data from the assay component NVS_ENZ_hPTPRF was analyzed into 1 assay endpoint. This assay endpoint, NVS_ENZ_hPTPRF, was analyzed in the positive analysis fitting direction relative to DMSO as the negative control and baseline of activity. Using a type of enzyme reporter, loss-of-signal activity can be used to understand changes in the enzymatic activity as they relate to the gene PTPRF. Furthermore, this assay endpoint can be referred to as a primary readout, because this assay has produced multiple assay endpoints where this one serves a enzymatic activity function. To generalize the intended target to other relatable targets, this assay endpoint is annotated to the phosphatase intended target family, where the subfamily is receptor tyrosine phosphatase. […]
# [5] = biological target: human Sirtuin 1 (SIRT1), SIRT1 (gene 23411) (UniProt Q96EB6); test: NVS_ENZ_hSIRT1: NovaScreen (NVS) Enzymatic Assay for human Sirtuin 1 (SIRT1) (AID 2283219)
# human Sirtuin 1 (SIRT1), SIRT1 (gene 23411), sequence (Q96EB6 whole entry, looked up): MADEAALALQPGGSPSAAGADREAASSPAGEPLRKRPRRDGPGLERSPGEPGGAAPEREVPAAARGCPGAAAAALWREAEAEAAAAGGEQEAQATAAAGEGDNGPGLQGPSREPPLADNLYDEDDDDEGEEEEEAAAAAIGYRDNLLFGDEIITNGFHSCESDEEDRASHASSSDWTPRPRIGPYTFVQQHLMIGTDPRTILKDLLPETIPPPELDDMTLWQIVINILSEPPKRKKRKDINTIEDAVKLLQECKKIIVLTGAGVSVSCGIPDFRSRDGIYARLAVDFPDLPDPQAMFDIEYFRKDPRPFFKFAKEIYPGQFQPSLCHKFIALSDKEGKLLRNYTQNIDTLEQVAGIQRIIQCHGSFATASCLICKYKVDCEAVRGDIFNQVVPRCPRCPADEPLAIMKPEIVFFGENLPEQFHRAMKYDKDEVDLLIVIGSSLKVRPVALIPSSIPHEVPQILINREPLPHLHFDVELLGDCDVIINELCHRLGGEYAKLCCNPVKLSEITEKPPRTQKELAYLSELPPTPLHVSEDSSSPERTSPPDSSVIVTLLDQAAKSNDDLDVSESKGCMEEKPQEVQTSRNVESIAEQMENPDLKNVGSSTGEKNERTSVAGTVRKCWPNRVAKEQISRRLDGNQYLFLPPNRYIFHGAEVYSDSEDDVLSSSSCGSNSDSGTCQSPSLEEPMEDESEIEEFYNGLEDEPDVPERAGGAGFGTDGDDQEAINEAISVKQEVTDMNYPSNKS
# In short: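 Cell-free recombinant SIRT1 with a fluorescent substrate; substrate and product separated by electrophoretic mobility shift and read by fluorescence intensity, 1 h after dosing. Primary screen at 25 uM in duplicate; hits re-run in concentration-response up to 50 uM, relative to DMSO.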
# [6] = biological target: human Rho Associated Coiled-coil Containing Protein Kinase 1 (ROCK1), ROCK1 (gene 6093) (UniProt Q13464); test: NVS_ENZ_hROCK1: NovaScreen (NVS) Enzymatic Assay for human Rho Associated Coiled-coil Containing Protein Kinase 1 (ROCK1) (AID 2283214)
# human Rho Associated Coiled-coil Containing Protein Kinase 1 (ROCK1), ROCK1 (gene 6093), sequence (Q13464 whole entry, looked up): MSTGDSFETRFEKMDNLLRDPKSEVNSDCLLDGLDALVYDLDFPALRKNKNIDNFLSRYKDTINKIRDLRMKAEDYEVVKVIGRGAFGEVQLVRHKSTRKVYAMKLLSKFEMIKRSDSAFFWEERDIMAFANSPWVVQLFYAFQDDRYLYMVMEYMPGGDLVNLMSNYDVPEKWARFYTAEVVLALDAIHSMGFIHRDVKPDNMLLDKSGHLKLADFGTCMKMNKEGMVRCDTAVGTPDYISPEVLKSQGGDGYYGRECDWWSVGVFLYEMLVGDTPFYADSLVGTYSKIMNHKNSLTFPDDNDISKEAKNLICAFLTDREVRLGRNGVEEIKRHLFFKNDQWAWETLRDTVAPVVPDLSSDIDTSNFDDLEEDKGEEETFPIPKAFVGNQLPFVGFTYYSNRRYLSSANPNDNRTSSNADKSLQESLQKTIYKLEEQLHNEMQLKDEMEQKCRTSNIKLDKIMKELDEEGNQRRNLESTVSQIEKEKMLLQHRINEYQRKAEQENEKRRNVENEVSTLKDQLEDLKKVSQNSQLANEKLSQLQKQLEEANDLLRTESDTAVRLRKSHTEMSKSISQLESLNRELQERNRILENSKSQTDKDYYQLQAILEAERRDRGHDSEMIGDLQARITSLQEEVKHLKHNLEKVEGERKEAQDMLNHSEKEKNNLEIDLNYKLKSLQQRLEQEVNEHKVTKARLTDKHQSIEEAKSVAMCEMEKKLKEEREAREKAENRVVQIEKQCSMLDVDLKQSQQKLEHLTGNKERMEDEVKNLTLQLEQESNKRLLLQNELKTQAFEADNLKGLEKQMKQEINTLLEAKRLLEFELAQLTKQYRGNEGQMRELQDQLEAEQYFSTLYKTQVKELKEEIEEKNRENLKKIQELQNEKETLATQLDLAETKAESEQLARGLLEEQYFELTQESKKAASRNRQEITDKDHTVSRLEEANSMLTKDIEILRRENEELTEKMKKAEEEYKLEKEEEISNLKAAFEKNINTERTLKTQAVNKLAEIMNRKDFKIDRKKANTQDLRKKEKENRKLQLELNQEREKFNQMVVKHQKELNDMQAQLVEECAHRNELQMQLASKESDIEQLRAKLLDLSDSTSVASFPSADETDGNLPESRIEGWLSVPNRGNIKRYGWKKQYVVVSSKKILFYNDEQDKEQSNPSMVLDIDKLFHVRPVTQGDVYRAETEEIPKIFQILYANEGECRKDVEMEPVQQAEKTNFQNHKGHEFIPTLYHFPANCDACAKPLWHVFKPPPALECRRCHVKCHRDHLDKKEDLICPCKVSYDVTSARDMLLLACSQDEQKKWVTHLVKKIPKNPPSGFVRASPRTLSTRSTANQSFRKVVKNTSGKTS
# In short: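 Compounds first run in duplicate at 25 uM against recombinant human ROCK1, then followed in concentration series. Kinase activity was read 1 h post-dosing by fluorescence with mobility-shift separation, as signal loss relative to DMSO.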
# [7] = biological target: human Protein Tyrosine Phosphatase Non-receptor Type 6 (PTPN6), PTPN6 (gene 5777) (UniProt P29350); test: NVS_ENZ_hPTPN6: NovaScreen (NVS) Enzymatic Assay for human Protein Tyrosine Phosphatase Non-receptor Type 6 (PTPN6) (AID 2283210)
# human Protein Tyrosine Phosphatase Non-receptor Type 6 (PTPN6), PTPN6 (gene 5777), sequence (P29350 whole entry, looked up): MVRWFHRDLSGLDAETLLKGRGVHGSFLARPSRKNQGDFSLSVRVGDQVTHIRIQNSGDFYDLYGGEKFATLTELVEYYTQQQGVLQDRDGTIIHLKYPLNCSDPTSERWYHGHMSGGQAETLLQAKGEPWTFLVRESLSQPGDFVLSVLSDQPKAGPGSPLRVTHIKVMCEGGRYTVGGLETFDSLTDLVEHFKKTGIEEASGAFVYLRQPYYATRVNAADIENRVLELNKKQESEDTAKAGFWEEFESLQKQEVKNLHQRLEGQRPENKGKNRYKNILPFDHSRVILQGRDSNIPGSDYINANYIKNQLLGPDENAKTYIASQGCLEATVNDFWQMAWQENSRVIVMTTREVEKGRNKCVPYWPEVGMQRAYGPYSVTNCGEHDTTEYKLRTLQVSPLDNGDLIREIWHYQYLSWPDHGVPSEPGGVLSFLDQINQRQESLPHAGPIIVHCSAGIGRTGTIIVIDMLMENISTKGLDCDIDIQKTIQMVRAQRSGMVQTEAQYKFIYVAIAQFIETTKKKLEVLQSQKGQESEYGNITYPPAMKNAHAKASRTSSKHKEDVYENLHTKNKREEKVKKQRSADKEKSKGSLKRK
# In short: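 Recombinant human PTPN6 from SF9 cells, enzyme activity followed by fluorescence after mobility-shift separation of substrate and product at 1.33 h. Chemicals first tested at a single 25 uM in duplicate, then confirmed across concentration series; loss of signal relative to DMSO.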
# [8] = biological target: Tyrosine-protein phosphatase non-receptor type 13 (Homo sapiens) (UniProt Q12923); test: NVS_ENZ_hPTPN13: NovaScreen (NVS) Enzymatic Assay for human Protein Tyrosine Phosphatase Non-receptor Type 13 (PTPN13) (AID 2283205)
# In short: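 Screened first at a single 25 uM in duplicate; compounds passing the threshold (e.g. 30% inhibition) were rerun in concentration series, top 50 uM. Recombinant enzyme, fluorescent substrate, mobility-shift separation, 0.5 h read. Data fitted as inhibition relative to DMSO.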
# [9] = biological target: human Protein Tyrosine Phosphatase Receptor Type M (PTPRM), PTPRM (gene 5797) (UniProt P28827); test: NVS_ENZ_hPTPRM: NovaScreen (NVS) Enzymatic Assay for human Protein Tyrosine Phosphatase Receptor Type M (PTPRM) (AID 2283215)
# In short: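 Read-out is fluorescence after electrophoretic separation of substrate and product, taken 1.33 h post-dosing with recombinant enzyme. Compounds screened at 25 uM in duplicate, then concentration series for actives; activity as signal loss relative to DMSO.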
smiles,measurement,setting,value
NC(=O)c1nc(-c2cccc(-c3cc(F)ccc3OCC(F)(F)C(F)(F)F)c2)n[nH]1,outcome,[1],inactive
same,outcome,[2],inactive
CN1C(=O)N(c2ccccc2Br)Cc2cnc(Nc3ccc4c(c3)OCC(CO)O4)nc21 (stereo not drawn),outcome,[3],inactive
same,outcome,[4],inactive
same,outcome,[5],inactive
COc1cc(C(=O)NC2CCN(C)CC2)ccc1Nc1ncc2c(n1)N(C1CCCC1)CC(F)(F)C(=O)N2C,outcome,[3],inactive
same,outcome,[6],inactive
same,outcome,[1],inactive
Oc1ccc2ccccc2c1,outcome,[3],inactive
same,outcome,[5],inactive
CC(C)(c1cc(Br)c(O)c(Br)c1)c1cc(Br)c(O)c(Br)c1,outcome,[6],inactive
O=C1c2ccccc2C(=O)N1CCc1noc(-c2ccc(CN3CCCCCC3)s2)n1,outcome,[1],inactive
same,outcome,[2],inactive
CCN(Cc1cccc(S(=O)(=O)O)c1)c1ccc(C(=C2C=CC(=[N+](CC)Cc3cccc(S(=O)(=O)O)c3)C=C2)c2ccccc2S(=O)(=O)[O-])cc1,AC50,[3],11.9 µM (active)
c1ccc(C[n+]2cccc3ccccc32)cc1,outcome,[7],inactive
O=C(O)Cn1c(=O)n(Cc2ccc(Br)cc2F)c(=O)c2ccc(Cl)cc21,outcome,[1],inactive
CC(=O)N1CCN(c2ccc(OC[C@H]3CO[C@](Cn4ccnc4)(c4ccc(Cl)cc4Cl)O3)cc2)CC1,AC50,[1],6.46 µM (active)
same,outcome,[5],inactive
CCN(CC)C(=O)c1cc(S(=O)(=O)Cc2ccccc2)c(N2CCC(c3ccccc3)CC2)cc1N(CC)CCN(C)C,outcome,[8],inactive
same,outcome,[9],inactive
same,AC50,[2],4.57 µM (active)
CCCCOC(=O)CC(CC(=O)OCCCC)(OC(C)=O)C(=O)OCCCC,outcome,[8],inactive
COc1ccc2cc(S(=O)(=O)N[C@H](CC(=O)N[C@H](Cc3ccc(CN4[C@H](C)CCC[C@@H]4C)cc3)C(=O)N(C)C(C)C)c3ccc4c(c3)OCO4)ccc2c1,outcome,[5],inactive
